PubChem BioAssay (EPA / NIEHS)
Calls of active or inactive are those of the source. The calls were made as follows: active = hit-call score of the fitted dose curve at least 0.9, where 1 is the maximum; inactive = score below 0.9.

Tested on: not listed separately
Assay: ATG_GATA_CIS: Attagene CIS-FACTORIAL HepG2 Assay for human GATA Binding Protein (AID 2282944)
Settings: HepG2 GATA cis-element reporter, Attagene multiplex mRNA; actives raise or lower the signal
How it was run: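 Read-out: fluorescent reporter mRNA fragments resolved by capillary electrophoresis after RT-PCR. Human liver HepG2 cells carried transiently transfected cis-regulated reporter constructs; chemicals incubated 24 h; gain or loss of signal fitted relative to DMSO.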
With `CCC(C)c1nccnc1OC` (stereo not drawn) the outcome was “inactive”.
In the case of `CCCCCCCCCC=CCC1CC(=O)OC1=O` (stereo not drawn), the outcome is reported as “inactive”.
For `CCCCCCCCCCCC(=O)O`, the outcome was “inactive”.
With `C[C@]12CC[C@@H]3c4ccc(O)cc4CC[C@H]3[C@@H]1C[C@@H](O)[C@@H]2O` the outcome was “inactive”.
In the case of `CC(=O)Nc1ccc(O)cc1`, the outcome is reported as “inactive”.
With `O=C(O)C(=O)O` the outcome was “inactive”.
In the case of `O=S(=O)(O)c1ccc2cc(O)ccc2c1`, the outcome is reported as “inactive”.
With `Cc1ccc(C)c(S(=O)(=O)O)c1` the outcome was “inactive”.
With `CCCCCCCCCCCCCCCC(=O)OC` the outcome was “inactive”.
For `CCC(C)c1ccccc1O` (stereo not drawn), the outcome was “inactive”.
In the case of `CC(C)[C@@H]1CC[C@@H](C)C[C@H]1O`, the outcome is reported as “inactive”.
With `O=C1NS(=O)(=O)c2ccccc21` the outcome was “inactive”.
With `CN(C)c1ccc(C(=C2C=CC(=[N+](C)C)C=C2)c2ccccc2)cc1` the outcome was “inactive”.
With `O=C(F)C(F)(F)C(F)(F)C(F)(F)C(=O)F` the outcome was “inactive”.
With `CC(=O)CC(C)C` the outcome was “inactive”.
For `CCCCCCCCCCCC`, the outcome was “inactive”.
With `CCCCC=O` the outcome was “inactive”.
For `OCC(CO)(CBr)CBr`, the outcome was “inactive”.
For `CCCCC(CC)C(=O)O` (stereo not drawn), the outcome was “inactive”.
In the case of `Cc1ccc(S(=O)(=O)O)cc1`, the outcome is reported as “inactive”.
For `CCCCCCCCCCCCCCC`, the outcome was “inactive”.
For `NS(=O)(=O)O`, the outcome was “inactive”.
With `CNNCc1ccc(C(=O)NC(C)C)cc1` the outcome was “inactive”.
For `C=CCOCC(CO)(CO)CO`, the outcome was “inactive”.
In the case of `O=C(c1ccccc1)c1ccccc1`, the outcome is reported as “inactive”.
For `CCCC=O`, the outcome was “inactive”.
In the case of `Cc1[nH]nc2c1N=C(c1ccccc1Cl)c1cc([N+](=O)[O-])ccc1N2`, the outcome is reported as “inactive”.
With `CC(C)c1c(C(=O)Nc2ccccc2)c(-c2ccccc2)c(-c2ccc(F)cc2)n1CC[C@@H](O)C[C@@H](O)CC(=O)O` the outcome was “inactive”.
With `O=C(CCCN1CCC(O)(c2ccc(Cl)cc2)CC1)c1ccc(F)cc1` the AC50 was 52.8 µM (active).
With `O=C(OC(=O)C(F)(F)C(F)(F)F)C(F)(F)C(F)(F)F` the outcome was “inactive”.
For `CCC1CO1` (stereo not drawn), the outcome was “inactive”.
For `O=C(NO)c1ccccc1`, the outcome was “inactive”.
For `CS(=O)(=O)c1ccc([C@@H](CC2CCCC2)C(=O)Nc2cnccn2)cc1Cl`, the outcome was “inactive”.
In the case of `O=S(=O)(O)c1ccccc1`, the outcome is reported as “inactive”.
With `CC(C)C=O` the outcome was “inactive”.
With `c1cnc2c(c1)ccc1cccnc12` the outcome was “inactive”.
In the case of `c1cc[nH]c1`, the outcome is reported as “inactive”.
In the case of `CC(O)COc1ccccc1` (stereo not drawn), the outcome is reported as “inactive”.

Tested on: not listed separately
Assay: ATG_GLI_CIS: Attagene CIS-FACTORIAL HepG2 Assay for human Zinc Finger Protein GLI1 (AID 2282945)
Settings: HepG2, Attagene cis-factorial reporter mRNA, GLI element; actives raise or lower the signal
How it was run: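 Bidirectional curve fits relative to DMSO, using reporter mRNA levels from RT-PCR plus capillary electrophoresis. Cells were HepG2 transiently carrying cis-regulated reporter constructs, harvested 24 h after dosing.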
For `CCCCCCCCCCCC(=O)O`, the outcome was “inactive”.
For `CC(=O)Nc1ccc(O)cc1`, the outcome was “inactive”.
With `O=C(O)C(=O)O` the outcome was “inactive”.
In the case of `O=S(=O)(O)c1ccc2cc(O)ccc2c1`, the outcome is reported as “inactive”.
With `CCC(C)c1ccccc1O` (stereo not drawn) the outcome was “inactive”.
For `CC(C)[C@@H]1CC[C@@H](C)C[C@H]1O`, the outcome was “inactive”.
For `CC(=O)CC(C)C`, the outcome was “inactive”.
With `CCCCCCCCCCCC` the outcome was “inactive”.
For `CCCCC=O`, the outcome was “inactive”.
For `OCC(CO)(CBr)CBr`, the outcome was “inactive”.
For `Cc1ccc(S(=O)(=O)O)cc1`, the outcome was “inactive”.
In the case of `CCCCCCCCCCCCCCC`, the outcome is reported as “inactive”.
In the case of `O=C(c1ccccc1)c1ccccc1`, the outcome is reported as “inactive”.
With `CCCC=O` the outcome was “inactive”.
For `Cc1[nH]nc2c1N=C(c1ccccc1Cl)c1cc([N+](=O)[O-])ccc1N2`, the outcome was “inactive”.
With `CC(C)c1c(C(=O)Nc2ccccc2)c(-c2ccccc2)c(-c2ccc(F)cc2)n1CC[C@@H](O)C[C@@H](O)CC(=O)O` the outcome was “inactive”.
In the case of `CCC1CO1` (stereo not drawn), the outcome is reported as “inactive”.
With `O=C(NO)c1ccccc1` the outcome was “inactive”.
With `CS(=O)(=O)c1ccc([C@@H](CC2CCCC2)C(=O)Nc2cnccn2)cc1Cl` the outcome was “inactive”.
In the case of `O=S(=O)(O)c1ccccc1`, the outcome is reported as “inactive”.
For `CC(C)C=O`, the outcome was “inactive”.
With `c1cnc2c(c1)ccc1cccnc12` the outcome was “inactive”.
With `CC(O)COc1ccccc1` (stereo not drawn) the outcome was “inactive”.

Target: Bile acid receptor (Homo sapiens) (UniProt Q96RI1)
Sequence (Q96RI1 whole entry, looked up): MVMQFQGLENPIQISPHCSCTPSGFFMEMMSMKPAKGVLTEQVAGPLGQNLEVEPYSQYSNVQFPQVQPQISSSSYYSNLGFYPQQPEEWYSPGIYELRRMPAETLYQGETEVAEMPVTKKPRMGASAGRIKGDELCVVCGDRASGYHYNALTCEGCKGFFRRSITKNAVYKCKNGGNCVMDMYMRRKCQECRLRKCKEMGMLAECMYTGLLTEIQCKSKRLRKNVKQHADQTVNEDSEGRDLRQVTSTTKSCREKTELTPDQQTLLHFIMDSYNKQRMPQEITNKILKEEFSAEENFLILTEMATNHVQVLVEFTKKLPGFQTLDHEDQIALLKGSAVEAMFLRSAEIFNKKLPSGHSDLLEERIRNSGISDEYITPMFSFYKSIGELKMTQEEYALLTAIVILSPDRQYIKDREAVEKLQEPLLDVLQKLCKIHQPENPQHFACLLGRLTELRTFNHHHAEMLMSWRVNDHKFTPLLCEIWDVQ
Assay: ATG_IR1_CIS: Attagene CIS-FACTORIAL HepG2 Assay for human Nuclear Receptor Subfamily 1 Group H Member 4 (NR1H4), IR1 submotif (AID 2282946)
Settings: IR1 reporter transcription, actives raise or lower the signal
How it was run: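 HepG2 cells transiently transfected with multiplexed cis-element reporter units read endogenous transcription factor activity. After 24 h compound exposure, reporter mRNA was quantified by RT-PCR, fluorescent labelling, HpaI digestion and capillary electrophoresis; bidirectional fitting versus DMSO baseline.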
In the case of `CCC(C)c1nccnc1OC` (stereo not drawn), the outcome is reported as “inactive”.
With `CCCCCCCCCC=CCC1CC(=O)OC1=O` (stereo not drawn) the outcome was “inactive”.
For `CC(C)[C@@H]1CC[C@@H](C)C[C@H]1O`, the outcome was “inactive”.
With `O=C(F)C(F)(F)C(F)(F)C(F)(F)C(=O)F` the outcome was “inactive”.
For `CCCCC=O`, the outcome was “inactive”.
For `OCC(CO)(CBr)CBr`, the outcome was “inactive”.
With `C=CCOCC(CO)(CO)CO` the outcome was “inactive”.
With `O=C(OC(=O)C(F)(F)C(F)(F)F)C(F)(F)C(F)(F)F` the outcome was “inactive”.
In the case of `CCC1CO1` (stereo not drawn), the outcome is reported as “inactive”.
With `c1cc[nH]c1` the outcome was “inactive”.
In the case of `CC(O)COc1ccccc1` (stereo not drawn), the outcome is reported as “inactive”.

Tested on: not listed separately
Assay: ATG_GRE_CIS: Attagene CIS-FACTORIAL HepG2 Assay for human Glucocorticoid Response Elements (GRE) (AID 2282947)
Settings: HepG2 GRE cis-reporter, Attagene multiplex mRNA; AC50: actives raise or lower the signal unless noted; outcome: actives raise or lower the signal unless noted
How it was run: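 Multiplexed cis-reporter mRNA induction, HepG2, 24 h post-dose. RT-PCR, FAM-labelled, HpaI-digested amplicons by CE. Bidirectional fit vs DMSO.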
With `CCC(C)c1nccnc1OC` (stereo not drawn) the outcome was “inactive”.
In the case of `CCCCCCCCCC=CCC1CC(=O)OC1=O` (stereo not drawn), the outcome is reported as “inactive”.
In the case of `C[C@]12CC[C@@H]3c4ccc(O)cc4CC[C@H]3[C@@H]1C[C@@H](O)[C@@H]2O`, the outcome is reported as “inactive”.
For `O=C(O)C(=O)O`, the outcome was “inactive”.
In the case of `O=S(=O)(O)c1ccc2cc(O)ccc2c1`, the outcome is reported as “inactive”.
With `CCCCCCCCCCCCCCCC(=O)OC` the outcome was “inactive”.
For `CCC(C)c1ccccc1O` (stereo not drawn), the outcome was “inactive”.
With `CN(C)c1ccc(C(=C2C=CC(=[N+](C)C)C=C2)c2ccccc2)cc1` the outcome was “inactive”.
For `O=C(F)C(F)(F)C(F)(F)C(F)(F)C(=O)F`, the outcome was “inactive”.
For `CC(=O)CC(C)C`, the outcome was “inactive”.
In the case of `CCCCCCCCCCCC`, the outcome is reported as “inactive”.
For `CCCCC=O`, the outcome was “inactive”.
In the case of `OCC(CO)(CBr)CBr`, the outcome is reported as “inactive”.
In the case of `CCCCCCCCCCCCCCC`, the outcome is reported as “inactive”.
For `NS(=O)(=O)O`, the outcome was “inactive”.
For `CNNCc1ccc(C(=O)NC(C)C)cc1`, the outcome was “inactive”.
In the case of `C=CCOCC(CO)(CO)CO`, the outcome is reported as “inactive”.
With `O=C(c1ccccc1)c1ccccc1` the outcome was “inactive”.
With `CCCC=O` the outcome was “inactive”.
With `Cc1[nH]nc2c1N=C(c1ccccc1Cl)c1cc([N+](=O)[O-])ccc1N2` the outcome was “inactive”.
With `CC(C)c1c(C(=O)Nc2ccccc2)c(-c2ccccc2)c(-c2ccc(F)cc2)n1CC[C@@H](O)C[C@@H](O)CC(=O)O` the outcome was “inactive”.
With `O=C(CCCN1CCC(O)(c2ccc(Cl)cc2)CC1)c1ccc(F)cc1` the AC50 was 52 µM (active).
With `O=C(OC(=O)C(F)(F)C(F)(F)F)C(F)(F)C(F)(F)F` the outcome was “inactive”.
In the case of `CCC1CO1` (stereo not drawn), the outcome is reported as “inactive”.
In the case of `O=C(NO)c1ccccc1`, the outcome is reported as “inactive”.
With `CS(=O)(=O)c1ccc([C@@H](CC2CCCC2)C(=O)Nc2cnccn2)cc1Cl` the outcome was “inactive”.
In the case of `O=S(=O)(O)c1ccccc1`, the outcome is reported as “inactive”.
In the case of `CC(C)C=O`, the outcome is reported as “inactive”.
For `c1cnc2c(c1)ccc1cccnc12`, the outcome was “inactive”.
For `c1cc[nH]c1`, the outcome was “inactive”.
For `CC(O)COc1ccccc1` (stereo not drawn), the outcome was “inactive”.
